{"source": "PubChem BioAssay (Tox21)", "note": "Results filed as inconclusive are left out. Unmarked numbers belong to inactive results. Activity calls are given as the source filed them. Calls come from the whole dose curve; as a rule, active = well fitted cell-killing curve with a large enough effect in the repeat runs; inconclusive = weak or mixed curves, or effect the other way; inactive = no such curve, though single readings can be large or run the other way. % is set by controls: 0 for no effect and ±100 for the full control effect.", "data": [{"assay": "qHTS assay to identify small molecule antagonists of the retinoid-related orphan receptor gamma (ROR-gamma) signaling pathway - cell viability counter screen (AID 1159520); note: nearly all actives have a fitted effect of over 50% in size", "details": "Tet-on RORgamma CHO cells viability, ATP luminescence, 16 h; series mostly up to 92.4 µM", "text": "U.S. Tox21 Program National Center for Advancing Translational Sciences [NCATS] NIH Chemical Genomics Center [NCGC] U.S. Environmental Protection Agency [EPA] National Institutes of Environmental Health Sciences [NIEHS] National Toxicology Program [NTP] U.S. Food and Drug Administration [FDA] Tox21 Assay Overview: Nuclear steroid hormone receptors are involved in many biological processes including inflammatory responses, cell proliferation, and apoptosis. Environmental factors or compounds disrupting these nuclear receptor pathways and gene expression may promote susceptibility to immunotoxicants and autoimmune diseases. One important group of these expression factors are the retinoid-related orphan receptors. To assess compounds that may interfere with the retinoid-related orphan receptor gamma (ROR-gamma) transcription factor, a cell-based luciferase assay was used. The CHO cell-based assay utilizes a TET-inducible ROR expression factor and ROR response element-LUC reporter gene. Reporter gene activity was induced using Doxycycline Hyclate and measured after 16 hr incubation. Tet-on ROR gamma CHO cells were used to screen against the Tox21 10K compound library for cytotoxicity by measuring the viability of the cells based on the quantitation of the ATP.\nTox21 Assay Protocol Summary: Tet-on ROR gamma CHO cells were dispensed at 1,000 cells in 4 uL of culture medium per well into white wall/solid bottom 1536-well plates using a Multidrop Combi (Thermo Scientific, Waltham, MA) dispenser. Following incubation at 37 C and 5% CO2 for 4 hr, 23 nL of compounds dissolved in DMSO, positive controls or DMSO only were transferred by a Pintool station (Kalypsys, San Diego, CA) and after 2 hr incubation at 37 C, one ul of 1 uM (final concentration) of Doxycycline Hyclate was added to all the wells by using a Flying Reagent Dispenser (FRD) (Aurora Discovery, San Diego, CA). After 16 hr incubation at 37 C and 5% CO2, 5 uL of CellTiter-Glo reagent (Promega Corporation, Madison, WI) was added to each assay plate using FRD. After 30 min incubation at room temperature, luminescence was quantified on a ViewLux plate reader (Perkin Elmer, Waltham, MA).", "values": [{"smiles": "CCCOC(OCCC)OCCC", "outcome": "inactive"}, {"smiles": "CCOc1cc(NC(C)=O)ccc1C(=O)OC", "outcome": "inactive"}, {"smiles": "CC(C)C(=O)OCc1cccc(OC(=O)[C@@H]2N3C(=O)[C@@H](NC(=O)Cc4ccccc4)[C@H]3SC2(C)C)c1", "outcome": "inactive"}, {"smiles": "O=C(O)c1ccc(Cl)cc1Cl", "outcome": "inactive"}, {"smiles": "COCCOC(=O)C1=C(C)NC(C)=C(C(=O)OC(C)C)C1c1cccc([N+](=O)[O-])c1", "note": "(stereo not given)", "outcome": "inactive"}, {"smiles": "O=C(O)C(=O)Cc1ccccc1", "outcome": "inactive"}, {"smiles": "O=C(O)Cc1cn(-c2ccccc2)nc1-c1ccc(Cl)cc1", "outcome": "inactive"}, {"smiles": "COc1ccc(Br)c(C)c1", "outcome": "inactive"}, {"smiles": "Cc1ccsc1/C=C/C1=NCCCN1C", "outcome": "inactive"}, {"smiles": "CCC(C)(CCC(C)C)C(=O)O", "note": "(stereo not given)", "outcome": "inactive"}, {"smiles": "COc1ccc2nc(SCc3ncc(C)c(OC)c3C)[nH]c2c1", "outcome": "inactive"}, {"smiles": "CC(C)C(=O)OCCc1ccccc1", "outcome": "inactive"}, {"smiles": "OCCN(CCO)c1cccc(Cl)c1", "outcome": "inactive"}, {"smiles": "O=C(OCC1(COC(=O)c2cccnc2)CCCC(COC(=O)c2cccnc2)(COC(=O)c2cccnc2)C1O)c1cccnc1", "outcome": "inactive"}, {"smiles": "CCN(CC)CC(=O)Nc1c(C)cccc1C", "outcome": "inactive"}, {"smiles": "O=Cc1ccc(Cl)c(Cl)c1", "outcome": "inactive"}, {"smiles": "CC(C)N(c1ccccc1)C(C)C", "outcome": "inactive"}, {"smiles": "CCOC(=O)CC(=O)c1ccccc1", "outcome": "inactive"}, {"smiles": "Cc1cccc(C)c1OCC(C)N", "note": "(stereo not given)", "outcome": "inactive"}, {"smiles": "CCCCCCCC/C=C\\CCCCCCCC(=O)OCCCC", "activity, negative = cytotoxicity": "-6.58% [at 19 µM]"}, {"smiles": "Nc1ccc([N+](=O)[O-])c(N)c1", "outcome": "inactive"}, {"smiles": "CN1CCN(CC(=O)N2c3ccccc3C(=O)Nc3cccnc32)CC1", "activity, negative = cytotoxicity": "3.19% [at 8.39 µM]"}, {"smiles": "CC(=O)Nc1cccc(C)c1", "outcome": "inactive"}, {"smiles": "CC(COC(C)(C)C)OCCCO", "note": "(stereo not given)", "outcome": "inactive"}, {"smiles": "Cc1ccc2c(c1)OCC(=O)CO2", "outcome": "inactive"}, {"smiles": "O=C1O[C@@H]2[C@@H](O)[C@H](O)O[C@@H]2[C@H]1O", "outcome": "inactive"}, {"smiles": "CC(N)C(=O)OC(C)(C)Cc1ccc(Cl)cc1", "note": "(stereo not given)", "outcome": "inactive"}, {"smiles": "CCCCN", "outcome": "inactive"}, {"smiles": "NNc1nnc(NN)c2ccccc12", "outcome": "inactive"}, {"smiles": "CC(C)(C)OC(=O)c1ccc(O)cc1", "outcome": "inactive"}, {"smiles": "Brc1ccc(-c2ccccc2)cc1", "outcome": "inactive"}, {"smiles": "CCCOC(=O)C(C)O", "note": "(stereo not given)", "outcome": "inactive"}, {"smiles": "C=C(C)C(=O)OCc1ccccc1", "outcome": "inactive"}, {"smiles": "CCOC(=O)c1ccc(OC(=O)CCCCCN=C(N)N)cc1", "outcome": "inactive"}, {"smiles": "NS(=O)(=O)c1cc2c(cc1Cl)CN(C1CCCCC1)C2=O", "outcome": "inactive"}, {"smiles": "O=S(=O)(O)c1cc(O)c2ccc(Nc3ccccc3)cc2c1", "outcome": "inactive"}, {"smiles": "CC1=CCC(C(C)C)=CC1", "outcome": "inactive"}, {"smiles": "C=C1CC/C=C(\\C)CC[C@@H]2[C@@H]1CC2(C)C", "outcome": "inactive"}, {"smiles": "CCCC/C=C\\CCCCCCCCCC=O", "outcome": "inactive"}, {"smiles": "COCCc1ccc(OCC2CO2)cc1", "note": "(stereo not given)", "outcome": "inactive"}]}]}
